Source: PubChem BioAssay AID504834 (National Center for Advancing Translational Sciences (NCATS), 2011)
The whole screen tested about 320,000 compounds, of which about 22,000 (6.9%) were called active. A call without a number means that no potency is given here. Another 27% or so got no clear call; they are omitted. This is one part of a sample in which actives are shown more often than they occur. The call rests on the fitted dose curve; in most records, active means well fitted inhibition curve with a large enough effect; inconclusive means small, poorly fitted or top-dose-only effect, or another doubt; inactive means no such curve, though single readings can be large or run the other way.

Assay: Primary qHTS for delayed death inhibitors of the malarial parasite plastid, 96 hour incubation
Settings: P. falciparum luciferase reporter growth; series mostly up to 28.7 µM
How it was run: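 Two-generation exposure (96 h) targets delayed-death phenotype. Reporter parasites carrying integrated firefly luciferase, in red cells at 2% hematocrit and 0.05% parasitemia final, kept at 37 C, 5% CO2; luminescence loss indicates inhibition.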
Potency means the concentration at half of the fitted maximal effect.

Structure (SMILES)	Potency	activity change, negative = inhibition
Cc1nn(CC(=O)NCC2CCCO2)c(=O)c2cc3ccccc3n12 (stereo not given)	inactive	
O=S(=O)(NCCc1ccc(Cl)cc1)c1cccs1	inactive	
CCCC(=O)Nc1ccc2c(c1)nc(CCNC(=O)c1ccco1)n2C	inactive	
O=C(CN1CCN(c2ccccn2)CC1)NC1CCCCC1	inactive	
O=C(COC(=O)c1ccc([N+](=O)[O-])cc1Cl)NC(=O)c1ccccc1	inactive	
O=C1CCN(CCc2ccccc2)CCN1CCOc1ccccc1	inactive	
O=C(NCc1ccco1)C1CCCN1S(=O)(=O)c1ccccc1C(F)(F)F (stereo not given)	inactive	
COC(=O)COc1ccc2c(c1C)O/C(=C\c1ccco1)C2=O	inactive	
CCOC(=O)CSc1nc2c(c(=O)n(C)c(=O)n2C)n1Cc1ccccc1F	inactive	
COc1ccc(-c2nc(CS(=O)CC(=O)N3CCC4(CC3)OCCO4)c(C)o2)cc1 (stereo not given)	inactive	
COc1ccc2c(c1)c1ncn(Cc3ccccn3)c(=O)c1n2C	inactive	
CCC1(c2ccccc2)NC(=O)N(CC(=O)Nc2ccccc2C(=O)NC2CCCC2)C1=O (stereo not given)	inactive	
COc1cc(OC)cc(C(=O)Nc2ccc(S(=O)(=O)Nc3cc(C)on3)cc2)c1	inactive	
O=C(CS(=O)(=O)Cc1ccccc1)NCC1CCCO1 (stereo not given)	2.94 µM (active)	
Cc1c(Br)c([N+](=O)[O-])nn1CC(=O)Nc1sc2c(c1C(=O)OC(C)C)CCC(C)C2 (stereo not given)	inactive	
CC(=O)Nc1ccc(NC(=O)C2CCCN2S(=O)(=O)c2cccc(C(F)(F)F)c2)cc1 (stereo not given)	inactive	
CC1COc2ccccc2N1C(=O)c1ccc(F)cc1 (stereo not given)	inactive	
CSc1ccccc1NC(=O)c1cnc2sc(C)cn2c1=O	inactive	
O=C(CCCCCNC(=O)c1ccccc1)N/N=C/c1ccccc1	1.47 µM (active)	
CC(C)c1cc(C(=O)N/N=C/C(Br)=C/c2ccccc2)n[nH]1	3.29 µM (active)	
CCc1ccc(-c2nn(-c3ccccc3C)cc2C(=O)N2CCN(C3CCS(=O)(=O)C3)CC2)cc1 (stereo not given)	inactive	
CCOC(=O)C1CCN(Cc2ccc(-c3ccccc3)cc2)CC1	inactive	
Cc1ccc(SCCSc2ncccn2)cc1	inactive	
Nc1nonc1-n1nnc(C(=O)N/N=C\c2ccncc2)c1CN1CCCCC1	inactive	
O=C(NCCCc1ccccc1)C1CCC(CNc2c(N3CCCCC3)c(=O)c2=O)CC1 (stereo not given)	inactive	

Structure (SMILES)	Potency	activity change, negative = inhibition
COc1ccc(-c2nc3n(c(=O)c2C#N)CCS3)c(OC)c1	inactive	
N#CCC(=O)Nc1ccc(C(=O)OCC(=O)Nc2sc3c(c2C#N)CCCC3)cc1	inactive	
O=C(O)C1=NN(c2c(F)c(F)cc(F)c2F)C(=O)CC1	inactive	
CCOC(=O)C(C)N(c1ccccc1Cl)S(C)(=O)=O (stereo not given)	inactive	
O=C(CCCN1C(=O)/C(=C/c2ccccc2)SC1=S)Nc1ccc(O)cc1		-3.08% [at 5.75 µM] (inactive)
CCN(CC(=O)NCc1cccs1)S(=O)(=O)c1ccc(NC(C)=O)cc1	inactive	
O=C(c1cc(COc2ccc(F)c(F)c2)on1)N1CCOCC1	inactive	
COc1cccc(N2C(=O)CN(Cc3ccccc3)C2=S)c1	1.31 µM (active)	
O=C(Cc1cccc2ccccc12)NNC(=O)Nc1ccc(Cl)cc1	inactive	
COc1ccc(CCNc2cc(C)nc3c(-c4ccc(Cl)cc4)c(C)nn23)cc1OC	10.4 µM (active)	
CC1CC(C)CN(c2ccc(S(=O)(=O)N3CCOCC3)cc2)C1 (stereo not given)	inactive	
COc1ccccc1CNC(=O)CSc1nc(=O)n(Cc2ccncc2)c2c1CCC2	14.7 µM (active)	
Cn1c(CO)cnc1SCc1ccccc1	inactive	
CCc1nnc(NC(=O)c2c(O)c3c([nH]c2=O)CCCC3)s1	inactive	
O=C(NCCSc1ncc(-c2ccccc2)[nH]1)c1ccco1	inactive	
COc1cc(NC(=O)C2=CC(c3ccco3)=NS(=O)(=O)N2C)cc(OC)c1OC	inactive	
O=C(Nc1ncccc1O)c1ccc(C(=O)c2ccccc2)cc1	0.928 µM (active)	
CCOc1ccc(/C=N\NC(=O)c2c(C)nc3cc(C)ccn23)cc1	inactive	
N#Cc1nc(-c2cccc3ccccc23)oc1N	inactive	
Nc1nc(NCc2ccccc2)n(-c2ccccc2)n1	inactive	
COc1ccc(N2C(=O)C(Cc3ccccc3)NC2=S)cc1 (stereo not given)	inactive	
O=C(Nc1cccc(-c2cscn2)c1)C1CCN(Cc2ccsc2)CC1	inactive	
O=S(=O)(c1ccc(SCc2ccccc2)nc1)N1CCCCCC1	inactive	
COc1cc(N2C(=O)CC3(CCCC3)CC2=O)cc(OC)c1OC	inactive	
Nn1c(SCC(=O)Nc2nccs2)nnc1-c1ccco1	inactive	

Structure (SMILES)	Potency	activity change, negative = inhibition
COCCOC(=O)C1=C(C)N=c2s/c(=C\c3cccs3)c(=O)n2C1c1cccs1 (stereo not given)	8.28 µM (active)	
Oc1ccc(N=Nc2nccs2)c(O)c1	11.7 µM (active)	
COc1ccc(CNC(=O)C2CCN(S(C)(=O)=O)CC2)cc1	inactive	
Cc1cc(C)cc(NC(=S)NCCCN2CCOCC2)c1	inactive	
CCCn1c2ccccc2c2cnn(CC(=O)NCCCN3CCCCC3CC)c(=O)c21 (stereo not given)	inactive	
O=C(CN(c1ccc2c(c1)OCCO2)S(=O)(=O)c1ccccc1)Nc1ccc2c(c1)OCO2	inactive	
CN(CC(=O)Nc1ccc(Cl)cc1)C(=O)c1ccc(COc2ccccc2)cc1	inactive	
COc1ccc(-c2[nH]ncc2CN(C)Cc2c(C)n[nH]c2C)c(OC)c1	inactive	
NS(=O)(=O)c1ccc(CCNC(=O)c2nc(CS(=O)(=O)c3ccc(Cl)cc3)no2)cc1	inactive	
Cn1c(SCC(=O)Nc2nccs2)nnc1-c1cccnc1	inactive	
NC(=O)CSc1nnc(NC(=O)c2ccc(Br)o2)s1	inactive	
COc1cc(C)cc(CN2CCC(Cc3ccccc3)CC2)c1O	1.17 µM (active)	
COc1cccc(/C=N/Nc2cc(C)nc(-c3ccccc3O)n2)c1O	0.37 µM (active)	
C=CCNC(=S)N1CCc2[nH]c3ccccc3c2C1	inactive	
Cc1cnc(CN(C)C(=O)CC2C(=O)NCCN2Cc2cccc(F)c2F)[nH]1 (stereo not given)	inactive	
COc1ccc2cc(C(=O)NCC3CCCO3)[nH]c2c1 (stereo not given)	inactive	
Cc1cc(C(=O)N/N=C/c2ccccn2)c2ccccc2n1	inactive	
CC(C)Cc1nnc(NC(=O)CN2C(=O)NC3(CCCCC3)C2=O)s1	inactive	
O=C1OC(/C=C/c2ccccc2)=NC/1=C/c1ccco1	inactive	
O=C(NCCN1CCOCC1)c1ccc(/C=C2\Sc3ccccc3N(Cc3ccc(F)cc3)C2=O)cc1	inactive	
O=C(NCCS(=O)(=O)NCc1ccc(Cl)cc1)c1ccccc1	inactive	
O=c1[nH]c(=O)n(Cc2ccco2)c2c1C(C(F)(F)F)(C(F)(F)F)N=C(c1ccco1)N2	inactive	
COc1ccc(C2/C(=C(/O)c3ccccc3)C(=O)C(=O)N2c2ncccn2)cc1OC (stereo not given)	inactive	
C#CCOCCOCCOCCNc1nc(N2CCN(C(=O)[C@H](CCC(=O)O)n3cc(C(N)CO)nn3)CC2)nc(N2CCN(C(=O)[C@H](CCCCN)n3cc(C(N)CC(C)C)nn3)CC2)n1 (stereo not given in full)	inactive	
CCCCCN(C(=O)CCC(=O)OCCOc1ccc(OC)cc1)c1c(N)n(CCCC)c(=O)[nH]c1=O	inactive	

Structure (SMILES)	Potency	activity change, negative = inhibition
O=S(=O)(NCCc1ccccn1)c1cc(Cl)cc(Cl)c1O	inactive	
COc1cccc(NC(=O)N2CCCC2C(=O)NC2CCCCC2)c1 (stereo not given)	inactive	
CCOc1ccc(NC(=O)CCS(=O)(=O)c2ccc3c(c2)CCCN3C(=O)CC)cc1	9.28 µM (active)	
Cc1cccc(-c2nc(CS(=O)CC(=O)NC(C)CCc3ccccc3)c(C)o2)c1 (stereo not given)	inactive	
O=C(NCCCN1CCN(Cc2ccccc2)CC1)C1CCN(S(=O)(=O)N2CCCC2)CC1	inactive	
c1ccc2c(c1)C(=NC1CCCCC1)NC2=NC1CCCCC1	2.94 µM (active)	
Cc1ccnc(NS(=O)(=O)c2ccc(NC(=O)c3oc4ccc(F)cc4c3C)cc2)n1	inactive	
Cc1ccc(CNC(=O)CSc2nnc3c(n2)[nH]c2ccc(F)cc23)cc1	inactive	
Cn1c2c(c(=O)n(C)c1=O)C1c3ccccc3OCC1C(C)(C)O2 (stereo not given)	1.65 µM (active)	
COc1ccc([N+](=O)[O-])cc1-c1nc2ccccc2nc1-c1ccccc1	inactive	
Cn1c(N)c(C(=O)COC(=O)C23CC4CC(CC(C4)C2)C3)c(=O)n(C)c1=O	14.7 µM (active)	
CCOC(=O)c1nc(C)n(-c2ccc(Cl)cc2Cl)n1	inactive	
CCOc1ccc(NC(=O)COc2ccc(S(=O)(=O)N3CCCC3)cc2)cc1	inactive	
CSc1nnc2ccc(-c3ccc(C)cc3)nn12	inactive	
CC(NC(=O)CN(C)S(=O)(=O)c1ccc(F)cc1)C1CC2CCC1C2 (stereo not given)	inactive	
CC1CC(C)CN(CCCNC(=O)Cn2ncc3c([nH]c4ccccc43)c2=O)C1 (stereo not given)	inactive	
CCCCNC(=O)CN1C(=O)NC(Cc2ccccc2)(Cc2ccccc2)C1=O	inactive	
O=C(Nc1ccccc1Cl)NC1(C(=O)N2CCOCC2)CCCCC1	inactive	
CC(C)CN(C(=O)CSc1nncn1C)C1CCS(=O)(=O)C1 (stereo not given)	inactive	
O=C(CSC1=Nc2ccccc2C2=NC(c3ccccc3)C(=O)N12)NCC1CCCO1 (stereo not given)	7.38 µM (active)	
Cc1ccc(F)c(NC(=O)CCOc2ccccc2C)c1	inactive	
CCOC(=O)c1c(NC(=O)NC(C)(C)C)sc2c1CCN(C)C2	4.15 µM (active)	
Nc1ccccc1Sc1ccc(C(F)(F)F)cc1[N+](=O)[O-]	inactive	
COc1ccc(Cn2c(=S)[nH]c3cc(C(=O)N4CCCCC4)ccc3c2=O)cc1	inactive	
Cc1cccc(NC(=O)Nc2ccc(OCc3ccccc3)cc2)n1	inactive	
